Compound activity from PubChem.
APOBEC3G inh: blocks human APOBEC3G single-stranded DNA deamination. hit rate 0.28% among 330,000. recombinant A3G, ssDNA deamination FAM/TAMRA fluorescence. inhibition, % at 20 µM. Q9HC16;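 active means inhibition of at least 40% at 20 µM, with no more than 30% in the related APOBEC3A deaminase screen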;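 further: plate controls were DMSO wells with A3G for no effect and wells lacking A3G enzyme for full effect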
PABP polyA inh: blocks human PABP binding to poly(A) RNA; P11940; fluorescence polarization; calls only at 35 µM; hit rate 1% among 290,000;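 further: calls also rest on retests at 20 µM and on dose response follow-up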
A3A deaminase: human APOBEC3A DNA deaminase inhibition | P31941 | recombinant A3A, FAM/TAMRA ssDNA deamination fluorescence | inhibition, % at 20 µM | hit rate 0.41% among 330,000 | AID 493011;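 active means at least 40% inhibition at 20 µM here, with at most 30% in a related deaminase screen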;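 further: plate controls were A3A with DMSO for no effect and wells lacking A3A enzyme for full effect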
Target sequence (P31941 whole entry, looked up): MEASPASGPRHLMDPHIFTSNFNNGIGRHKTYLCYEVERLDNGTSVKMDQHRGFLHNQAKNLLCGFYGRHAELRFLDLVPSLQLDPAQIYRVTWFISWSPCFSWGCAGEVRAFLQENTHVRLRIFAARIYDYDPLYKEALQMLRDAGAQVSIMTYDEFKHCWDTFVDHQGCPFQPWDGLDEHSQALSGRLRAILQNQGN
eIF4H FP inh: inhibitors of RNA binding by human eIF4H; AID 2012; hit rate 0.94% among 290,000; eIF4H fluorescence polarization binding assay; inhibition, % at 35 µM; Q15056;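 further: calls also rest on retests at 20 µM and on dose response follow-up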
PHOSPHO1 block: PHOSPHO1 (human) inhibition. Q8TCT1. recombinant PHOSPHO1, absorbance phosphatase assay. inhibition, % at 13.3 µM. hit rate 1.1% among 290,000. AID 1565; in the data active means inhibition above about 60%
Target sequence (Q8TCT1 whole entry, looked up): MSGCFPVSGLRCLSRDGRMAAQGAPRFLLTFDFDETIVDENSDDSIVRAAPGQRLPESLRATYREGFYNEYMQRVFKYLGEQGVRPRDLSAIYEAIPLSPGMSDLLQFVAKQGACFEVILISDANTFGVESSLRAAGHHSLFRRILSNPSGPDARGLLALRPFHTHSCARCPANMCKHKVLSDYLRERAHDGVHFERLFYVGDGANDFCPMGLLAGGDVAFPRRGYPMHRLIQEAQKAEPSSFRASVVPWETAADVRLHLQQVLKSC
MLLE-PAM2 inh: inhibitors of microRNA-mediated deadenylation, human PABP1 MLLE binding; inhibition, % at 20 µM; P11940; hit rate 0.36% among 360,000; AID 588489; GST-MLLE / FITC-PAM2 fluorescence polarization; in the data active means inhibition above about 35%, passing the limit was not always enough;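 further: plate controls were DMSO wells with GST-MLLE for no effect and wells lacking GST-MLLE protein for full effect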
A3A conf: APOBEC3A (human) deaminase inhibition, confirmed. hit rate 63% among 1,400. inhibition, % at 20 µM. recombinant A3A, ssDNA deaminase UDG fluorescence assay. shares compounds with A3A deaminase;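 active means inhibition reaching a set limit, 80% of the first screen's cutoff, at 20 µM in any replicate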;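 further: plate controls were DMSO wells with A3A for no effect and wells lacking A3A enzyme for full effect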
UDG ctr A3A: inhibits UDG, flagging false APOBEC3A inhibitors; shares compounds with A3A deaminase; UDG counterscreen, FAM/TAMRA uracil oligo fluorescence; inhibition, % at 20 µM; 1,000 tested, under 10 active
Starred values were filed as active, the others as inactive; i = inactive; . = no result shown; + = active, no number. Most compounds without a hit are left out; they make up all but 2.6% or so of the library. Unless noted, how the calls were made is not given here.

SMILES | APOBEC3G inh | PABP polyA inh | A3A deaminase | eIF4H FP inh | PHOSPHO1 block | MLLE-PAM2 inh | A3A conf | UDG ctr A3A
O=S(=O)(Nc1ccon1)c1ccc(Br)s1 | -4.8 | i | 76.0* | -7.4 | 18.5 | -54.2 | -2.0 | -2.6
CCOC(=O)Cn1nc(C)n(-c2ccc(C(C)C)cc2)c1=O | 1.1 | i | -1.8 | -10.5 | 50.1 | 10.9 | . | .
O=C(COC(=O)c1nc(Cl)ccc1Cl)NCc1ccccc1 | -3.1 | i | 0.1 | -11.6 | 38.5 | -4.4 | . | .
CSc1nc2ccc(NC(=O)c3ccc(=O)[nH]c3)cc2s1 | 2.8 | i | 41.9* | 0.4 | 8.1 | -28.0 | 22.8 | .
C=C(C)CSc1nc2sc3c(c2c(=O)n1C1CCCCC1)CCN(C)C3 | -0.1 | i | -2.9 | 18.8 | 15.7 | -38.2 | . | .
CCCCCn1c(N)c(-c2nc3ccccc3o2)c2c([N+](=O)[O-])nn(CC)c(=O)c21 | -5.2 | i | -6.4 | 38.0 | -23.3 | -0.9 | . | .
Cc1ccc(NC(=O)CSc2nc3nc(C)c(Br)cc3[nH]2)cc1F | -6.3 | i | -7.2 | 8.6 | 19.9 | -12.2 | . | .
O=[N+]([O-])c1ccc2c(c1Nc1ccccc1Cl)=NC1(CCCCC1)N=2 | 1.9 | i | 6.6 | -0.3 | 22.0 | -5.0 | . | .
CCC1=[N+](C)c2cccc3cccc(c23)N1C | 22.1 | i | 65.2* | -10.7 | 6.7 | -114.6 | 77.8* | -3.0
O=[N+]([O-])c1ccc2[nH]c(O)c(N=NC(=S)NCC3CCCO3)c2c1 (centres undefined) | -3.0 | i | -0.9 | 11.2 | -11.7 | 17.3 | . | .
CCC(C)C(NC(N)=O)C(=O)Nc1ccc(C)c(Cl)c1 (centres undefined) | 6.5 | i | 56.0* | -8.1 | -3.9 | -86.0 | 1.9 | .
CCCCN(C(=O)c1cnccn1)c1c(N)n(CCC)c(=O)[nH]c1=O | 19.8 | . | 45.0* | . | . | -110.6 | 45.5* | -1.7
CCN1CCN(c2ccccc2NC(=O)c2ccc(-n3cccn3)cc2)CC1 | 9.4 | . | 46.0* | . | . | -64.0 | 27.7 | .
O=C(c1ccc(Cl)c(S(=O)(=O)N2CCOCC2)c1)N1CCCC1 | -4.0 | i | 0.7 | -2.4 | 23.2 | -4.7 | . | .
CCOC(=O)C1CCN(C(=O)CN(C)S(=O)(=O)c2ccc3c(c2)c(=O)n(C)c(=O)n3C)CC1 | 16.1 | i | -2.5 | -9.5 | 29.3 | 6.2 | . | .
O=C(NC(Cc1ccccc1)c1nc2ccccc2[nH]1)C1CC(=O)N(c2ccc3c(c2)OCCO3)C1 (centres undefined) | 21.4 | . | 54.8* | . | 95.8* | -117.3 | 4.1 | .
CCCCN(C(=O)c1c(CC)noc1C)c1c(N)n(CCCC)c(=O)[nH]c1=O | -0.3 | . | 43.9* | . | . | -37.3 | 23.1 | -2.3
Cc1nc(CN(C)C(=O)c2ccccc2OC2CCN(S(C)(=O)=O)CC2)cs1 | -2.9 | i | 6.9 | 3.7 | 47.1 | -7.0 | . | .
Cc1ccc(C(=O)C(C)OC(=O)CCS(=O)(=O)c2ccc(C)cc2)cc1 (centres undefined) | -2.2 | . | -1.8 | . | . | -10.6 | . | .
CCN(CC)c1ccc(/C=C/c2ccc3ccc(OC)cc3[n+]2CC)cc1 | 25.7 | i | 75.4* | -1.7 | 21.6 | -183.5 | 83.7* | 0.2
CC(=O)Nc1cc(-c2ccccc2)ccc1O | 16.4 | i | 46.6* | 3.4 | 89.5* | -111.1 | 60.1* | -2.9
O=C(NC(=S)NC1CCSC1=O)c1cccc([N+](=O)[O-])c1 (centres undefined) | 2.5 | i | -1.9 | -5.9 | -30.7 | 42.2* | . | .
CCOc1ccc(N(CC(=O)N/N=C/c2ccc(OC(C)C)cc2)S(C)(=O)=O)cc1 | 8.5 | i | 51.7* | -12.8 | -12.3 | -119.9 | 26.3 | .
CCOC(=O)c1ccc2c(c1)N(C)C(=O)c1ccccc1S2 | 12.8 | . | 57.5* | . | -15.7 | -148.4 | 81.6* | -2.5
Cc1cccc(-n2c(O)c(C=Nc3cccc(O)c3)c3ccccc3c2=O)n1 | -7.8 | i | -5.9 | 1.5 | -0.3 | -1.4 | . | .
SMILES | APOBEC3G inh | PABP polyA inh | A3A deaminase | eIF4H FP inh | PHOSPHO1 block | MLLE-PAM2 inh | A3A conf | UDG ctr A3A
CCc1noc(C)c1C(=O)NNC(=O)c1cc(OC)c(OC)c(OC)c1 | 8.9 | . | 62.1* | . | . | -116.6 | 53.5* | -1.3
COc1cccc(S(=O)(=O)N(C)C[C@@H]2Oc3ncc(C#CCN(C)C)cc3C(=O)N([C@H](C)CO)C[C@H]2C)c1 | . | . | . | . | . | -8.9 | . | .
CCOC(=O)c1sc(NC(=O)CS(=O)(=O)c2ccc(C)cc2)nc1C | -3.4 | i | -2.1 | -11.3 | 0.0 | -1.4 | . | .
CCCCc1c(CCC)c(=N)c2ccccc2n1C | 25.3 | + | 41.9* | 1.6 | -77.7 | -106.7 | 82.7* | 4.4
COc1ccc(N(CC(=O)N2CCc3ccccc3C2)S(C)(=O)=O)cc1Cl | 6.1 | i | 47.2* | -5.7 | -1.3 | -90.4 | 12.5 | .
O=S1(=O)CC(N2CCN(c3ccccn3)CC2)CN1Cc1ccccc1 (centres undefined) | . | . | . | . | . | -3.9 | . | .
CCN1CCN(c2ccc(NC(=O)c3ccc(Cl)c(N4CCCC4=O)c3)cc2)CC1 | 8.2 | i | 65.6* | -6.1 | -1.8 | -99.2 | 25.5 | .
N#CC[C@H](Cc1ccccc1)N1CC[C@@H](O)CCC1=O | -2.3 | i | -1.6 | -8.3 | -7.3 | 10.1 | . | .
O=C(O)c1ccc(-n2cccc2/C=C2/NC(=O)N(c3cccc(Cl)c3)C2=O)cc1 | . | i | . | 92.2 | 19.2 | -1.1 | . | .
COc1ccc(OC)c(-c2csc(NC(=O)COC(=O)C3(C)CC3(Cl)Cl)n2)c1 (centres undefined) | -4.1 | . | -0.3 | . | . | 2.7 | . | .
CC(NC(=O)CSc1nnc(CC(=O)Nc2ccc(Cl)c(Cl)c2)n1C)c1ccccc1 (centres undefined) | 14.7 | i | 46.9* | 9.2 | 95.4* | -84.3 | 47.9* | .
C[N+]1(CC2COC3(CCCCC3)O2)CCCCC1 (centres undefined) | 24.5 | . | 67.9* | . | 12.9 | -132.5 | 73.6* | -3.1
Cc1ccccc1CSCC(=O)Nc1ccccc1Br | 15.9 | i | 72.2* | -2.3 | 23.9 | -59.9 | 10.7 | .
CC[n+]1c(/C=C/c2ccc(OC(C)=O)c(OC)c2)ccc2ccccc21 | 20.3 | i | 52.8* | 3.9 | 1.0 | -134.9 | 57.9* | .
O=C(Nc1ccccn1)c1ccc(C(=O)c2ccccc2)cc1 | -11.6 | . | 0.6 | . | . | 11.7 | . | .
CC(C)[C@H](NC(=O)C1CCN(S(=O)(=O)c2ccccc2)CC1)C(=O)NCc1ccc(F)cc1 | 1.7 | i | -0.3 | -3.9 | 36.8 | 13.4 | . | .
CCN1CCN(c2ccc(S(=O)(=O)N3CCCCC3)cc2NC(=O)COc2cc(C)ccc2Cl)CC1 | 15.1 | . | 56.8* | . | . | -122.1 | 72.7* | 3.4
Cc1c(C(=O)OCC(=O)NC(C)c2ccccc2)oc2ccccc12 (centres undefined) | 2.9 | i | 0.4 | -10.8 | 55.8 | -2.6 | . | .
O=C(NC(=S)Nc1ccc(NC(=O)c2ccco2)cc1)c1ccccc1 | -1.3 | i | -4.4 | -6.8 | -12.3 | 18.9 | . | .
